Reference: PubChem BioAssay AID504840 (Johns Hopkins Ion Channel Center, 2011)
The whole screen tested about 1,500 compounds, of which about 890 (59%) were called active.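 How the source made its calls: active means inhibition of the choline-evoked signal at any tested dose together with a fitted dose-response curve; inactive means no inhibition at any dose or no curve.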 The set was probably picked from earlier hits. The list is a sample of the results. Measured potencies and affinities stand elsewhere.

Target: High affinity choline transporter 1 (Homo sapiens) (UniProt Q9GZV3)
Assay: CHT inhibitors, dose response, cell-based, 5-point CRC, membrane potential dye (AID 504840)
Details: HEK293-CHT, choline-induced depolarization, CHT with LV-to-AA double alanine mutation; series mostly up to 37 µM

Chain of High affinity choline transporter 1 (Homo sapiens) (Q9GZV3 whole entry, looked up): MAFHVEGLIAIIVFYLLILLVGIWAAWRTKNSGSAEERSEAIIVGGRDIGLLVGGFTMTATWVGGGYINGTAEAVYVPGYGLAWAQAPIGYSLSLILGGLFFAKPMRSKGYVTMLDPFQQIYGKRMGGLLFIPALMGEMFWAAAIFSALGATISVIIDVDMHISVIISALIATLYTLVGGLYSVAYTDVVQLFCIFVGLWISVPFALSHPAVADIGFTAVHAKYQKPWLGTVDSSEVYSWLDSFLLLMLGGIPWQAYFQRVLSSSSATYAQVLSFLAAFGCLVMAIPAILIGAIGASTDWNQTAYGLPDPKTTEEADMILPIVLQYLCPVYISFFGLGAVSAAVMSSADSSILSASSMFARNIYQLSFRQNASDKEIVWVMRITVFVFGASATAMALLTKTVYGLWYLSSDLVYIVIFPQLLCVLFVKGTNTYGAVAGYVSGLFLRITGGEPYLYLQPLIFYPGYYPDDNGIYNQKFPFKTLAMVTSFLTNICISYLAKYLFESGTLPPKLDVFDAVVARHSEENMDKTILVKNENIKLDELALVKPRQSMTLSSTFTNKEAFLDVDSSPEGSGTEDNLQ

outcome, inactive:
Cc1ccc(C(=O)Nc2cccc(C(F)(F)F)c2)cc1NC(=O)c1csc(-c2ccncc2)n1
Cc1ccc(NC(=O)COC(=O)CN2C(=O)COc3ccccc32)cc1
CCOc1ncccc1C(=O)NCC1COc2ccccc2O1 (centres undefined)
CC1(C)CC2CC(C)(CN2C(=O)CCCN2C(=O)c3ccccc3C2=O)C1 (centres undefined)
Cc1c(CCC(=O)NCCCn2ccnc2)c(=O)oc2c(C)c3occ(C(C)(C)C)c3cc12
Cc1ccc2nc(-c3ccccc3)cc(C(=O)NCCCn3ccnc3)c2c1
CCOc1cccc(-c2nn(-c3ccccc3)cc2/C=C(/C#N)C(=O)NCCCn2ccnc2)c1
O=C(O)c1ccc(N/N=C/c2cn(-c3ccccc3)nc2-c2cccs2)cc1
COc1ccc(/C(O)=C2/C(=O)C(=O)N(c3ccccn3)C2c2cccc(Cl)c2)cc1 (centres undefined)
O=C(NC1CC1)C1=C[C@H](c2csc3ccccc23)C[C@H](OCc2ccc(CO)cc2)O1
O=C(Nc1ccc(OCc2ccccc2)cc1)Nc1ccccc1C(=O)NCCCN1CCOCC1
CSc1ccccc1C(=O)NCCS(=O)(=O)N1CCN(c2ccc(F)cc2)CC1
O=C(Nc1ccccc1C(=O)NCCCn1ccnc1)c1ccc(Cl)cc1Cl
C=CCn1c(SC2CCOC2=O)nc2scc(C3CC3)c2c1=O (centres undefined)
COc1ccc(OCC(=O)NC(=S)Nc2ccccc2F)cc1
CN(C)CCOC(=O)Cc1ccc(Cl)cc1
CN(Cc1ccccc1)C(=O)COC(=O)COc1ccc(C#N)cc1
Cc1sc2nc(SCCN(C)C)n(-c3ccccc3)c(=O)c2c1-c1ccc(F)cc1
CCCCOc1cccc(C(=O)NNC(=S)NC2CCCCC2)c1
Oc1ccc(Oc2ncc(Cl)cc2Cl)cc1
CSCCC(NC(=O)c1ccccc1)C(=O)Nc1ccc(C)cc1 (centres undefined)
CC(C)Cc1csc(NC(=O)c2ccc(Br)cc2)c1C(=O)O
O=C(C[n+]1cccc2ccccc21)c1ccc(Cl)cc1
CC(C)c1c(C(=O)N/N=C/c2cccc(OCc3ccc(F)cc3)c2)nnn1-c1nonc1N
CCCOP(=O)(c1ccc(N(C)C)cc1)C(O)c1ccc(Br)cc1 (centres undefined)
CCN1CCN(CC(=O)Nc2ccc(S(=O)(=O)N3C(C)CCCC3C)cc2)CC1 (centres undefined)
O=C(NNS(=O)(=O)c1ccc([N+](=O)[O-])cc1)c1ccc2ccccc2c1O
O=C(CCN1C(=O)/C(=C\c2cccc(Br)c2)SC1=S)NCCCN1CCOCC1
S=c1nc(-c2ccco2)[nH][nH]1
O=C(NC(=S)NNC(=O)[C@H]1C[C@@H]1c1ccccc1)c1cccc(F)c1
CCCN1CCN(C(=S)Nc2ccc3nc(N4CCN(CC)CC4)cc(C)c3c2)CC1
CCN1CCN(c2cc(C)c3cc(NC(=S)N4CCC5(CC4)OCCO5)ccc3n2)CC1
Cc1csc2c(N3CCN(C(=S)Nc4ccc(C(F)(F)F)cc4)CC3)ncnc12
O=c1c2c(C(F)(F)F)cc(C(F)(F)F)nc2[nH]n1-c1ccccc1
CCN(CC)CCCN(C(=O)c1ccc(OC)cc1)c1nc(-c2ccc(OC)cc2)cs1
CCCCCc1cc(=O)oc2c(C(CCN(CC)CC)c3cc(OC)c(OC)c(OC)c3)c(OC)cc(OC)c12 (centres undefined)
COc1cccc(C(=O)NN/C(C)=C/C(=O)C(F)(F)C(F)(F)C(F)(F)F)c1
CSC(SC)=C(C#N)C(=O)c1ccccc1
O=C1ON=C(c2ccccc2)/C1=C/c1ccco1
CCc1ccc(S(=O)(=O)c2n[nH]n3c2nc(=O)c2ccccc23)cc1
C/C(Cl)=C\Cn1c(O)c(N=O)c2ccccc21
CC(NS(=O)(=O)OCC(Cl)(Cl)Cl)c1ccc(Br)cc1 (centres undefined)
O=S(=O)(c1ccc(F)c(F)c1)N1CCN(CCc2ccccc2)CC1
O=C1CCN(CCc2ccccc2)CCN1CCSc1ccccc1
COc1ccc(S(=O)(=O)N2CCN(CCc3ccccc3)CC2)c(OC)c1
CC(C)(C)Nc1nc(Cl)nc(N(C#N)CN2C(=O)c3ccccc3S2(=O)=O)n1
Cc1ccc(SC(CC(=O)c2ccc(C(C)(C)C)cc2)C(=O)O)cc1 (centres undefined)
COc1ccc(N(CCCN2C(=O)c3cccc4cccc(c34)C2=O)C(=O)c2ccncc2)cc1
O=C(NN1C(=O)/C(=C/c2cccc(O)c2)SC1=S)c1ccccc1O
O=C(O)c1ccc(/C=C2\SC(=S)N(NC(=O)c3ccc(Br)cc3)C2=O)cc1
CC1CC(C)(C)N(C(=O)CN2C(=O)c3ccccc3C2=O)c2ccccc21 (centres undefined)
Oc1c(Br)cc(/C=N/NC(=S)NCc2ccco2)cc1Br
COc1ccc(OCC(=O)N/N=C/C=C/c2ccccc2)cc1
CCCOc1ccc(C(=O)NNC(=S)NC(=O)c2ccccc2)cc1
COc1ccc(C(=O)NNC(=S)NC(=O)c2ccccc2)cc1
CC(C)(C)N/N=C/c1cc(Cl)cc([N+](=O)[O-])c1O
CCOC(=O)c1ccc2c(c1)[nH]c(=S)n2CC
CCCCn1c(=O)n(Cc2cccc(F)c2)c(=O)c2c1ncn2Cc1ccco1
N#Cc1nc(Cc2cccc3ccccc23)oc1N1CCOCC1
O=C(Cn1ncc2c3ccccc3n(Cc3ccccc3)c2c1=O)NCCCN1CCOCC1
Cc1ccccc1-n1nnnc1Sc1nnnn1-c1ccccc1
Oc1cccc(-n2nnnc2SCc2ccccc2F)c1
C=Cn1cc[n+](CC(=O)c2ccc(Cl)cc2)c1
COc1ccc(Cl)cc1NC(=O)C[n+]1cccc(C)c1
C=Cn1cc[n+](CC(=O)c2ccc(Cl)c(Cl)c2)c1
O=[N+]([O-])c1cc([N+](=O)[O-])c2c(=Nc3ccccc3)n(-c3ccccc3)n(O)c2c1
Cc1ccc(C(=O)CCC(=O)NC2CCCC(C)C2C)cc1 (centres undefined)
CCCNC(=O)c1ccc(COc2ccc(C)cc2)o1
CC1CCC(NC(=O)c2ccc(CS(=O)(=O)Cc3ccccc3F)o2)CC1 (centres undefined)
